HT1080 IDH1KD tx: toxicity to HT-1080 IDH1 knockdown cells (counter line) | HT-1080 IDH1 knockdown viability, ATP luminescence, 48 h | Potency, µM (titrated, usually from 46.1 µM), without a hit: at the top dose activity, negative = toxicity, most hits filed as cytotoxic | 360,000 compounds, 2% hits;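 note: 0% = DMSO wells and -100% = cell-free medium wells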
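% activity derives from luminescence (CellTiter-Glo), normalised to DMSO and no-cell wells. HT-1080-IDH1KD cells, 750/well, had 48 h compound exposure at 37 °C.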
ATXN viability: reduces viability in counter-screen for ATXN expression inhibitors | S2 cells (HEK-293 line with an ATXN2-luciferase reporter) viability, CellTiter-Fluor protease fluorescence, 24 h | Potency, µM (top dose mostly 56.7 µM), most hits filed as cytotoxic | 400,000 compounds, 0.49% hits; note: nearly all actives have a fitted effect of over 40% in size
ATXN2 expr inh: reduces ATXN2 reporter expression in HEK-293 cells; HEK-293 ATXN2-luciferase reporter, luminescence, 24 h; Potency, µM (series often up to 57 µM), for the others: top-dose activity change, negative = inhibition, actives largely listed as inhibitors; 360,000 compounds, 0.72% hits; AID 1745845; note: % is set by controls: 0 for no effect and ±100 for the full control effect; nearly all actives have a fitted effect of over 55% in size
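ATXN2-luciferase reporter cells (luciferase flanked by upstream and downstream ATXN2 gene portions) were treated 24 h at 37 °C with compounds at up to 57 uM. SteadyGlo luminescence gave expression; GF-AFC fluorescence gave viability.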
HT1080NT lethal: kills 2HG-producing HT-1080-NT fibrosarcoma cells; HT-1080-NT fibrosarcoma viability, CellTiter-Glo ATP luminescence, 48 h; Potency, µM (series often up to 46.1 µM), for inactives: at the top dose activity, negative = less viability, actives largely listed as cytotoxic; 360,000 compounds, 1.6% hits; AID 686970;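 note: NT is the 2HG producing partner of a matched IDH1 knockdown line; 0% = DMSO-treated cells and -100% = media-only wells without cells; nearly all actives have a fitted effect of over 55% in size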
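Luminescent CellTiter-Glo readout after 48 hours of compound exposure at 37 degrees C defined viability of HT-1080-NT cells. Activity was normalized to DMSO wells and cell-free media wells; concentration-response curves were fitted and assigned curve classes.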
TGFb inhibitor: blocks TGF-b signaling; HepG2 CAGA-GFP TGF-b/SMAD3 reporter, GFP fluorescence, 18 h; TGF-beta stimulated, 500 pg/mL final; Potency, µM (titrated, usually from 46.1 µM), for the others: at the highest dose activity, negative = inhibition, most hits filed as inhibitors; 410,000 compounds, 1.2% hits; AID 588855; note: % is set by controls: 0 for no effect and ±100 for the full control effect; nearly all actives have a fitted effect of over 65% in size
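HEPG2 CAGA-GFP reporter cells (1000/well, DMEM with 1% FBS) received compounds, then recombinant TGF-beta at 500 pg/mL final for 18 hours at 37 degrees C. Per-cell GFP summed per well was normalised to unstimulated and stimulated DMSO controls before curve fitting.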
HepG2 viability: kills HepG2 cells in TGF-b inhibitor counter-screen | Potency, µM (series often up to 46.1 µM), without a hit: at the top dose activity change, negative = cytotoxicity, actives largely listed as cytotoxic | HepG2 CAGA-GFP viability, ATP luminescence, 18 h | 410,000 compounds, 0.76% hits | AID 588856
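CellTiter-Glo luminescence gave cytotoxicity after 18 hours at 37 degrees C. The cells were HepG2 CAGA-GFP in 1% FBS DMEM, stimulated with 500 pg/mL TGF-beta after compound addition. %Activity was normalised to no-cell wells (complete cell-killing) and DMSO (no toxicity), and curves were fitted and classified.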
Numbers without * were called inactive; [ ] = remark or other dose. Hits are enriched below; roughly 3.9% of the tested compounds scored in any of these assays. Calls come from the whole dose curve; as a rule, active = well fitted curve in the direction sought with a large enough effect; inconclusive = small, poorly fitted or top-dose-only effect, or another doubt; inactive = no such curve, though single readings can be large; an effect the other way counts as inactive or inconclusive. Potency is the fitted concentration of half-maximal effect.

What do the screens show for `Cn1nc(CC(=O)NC2CCCCCCCCCCC2)c2ccccc2c1=O`?
HT1080 IDH1KD tx: 0%; ATXN viability: inactive; ATXN2 expr inh: -16%; HT1080NT lethal: -16%; TGFb inhibitor: -23%; HepG2 viability: -11%

What do the screens show for `CC(=O)/C(=N/Nc1ccccc1)N1CCOCC1`?
HT1080 IDH1KD tx: -16%; ATXN viability: inactive; ATXN2 expr inh: -20%; HT1080NT lethal: 5µM*; TGFb inhibitor: 25%; HepG2 viability: -10%

Results for Cc1cc(N/N=C/c2ccc(O)cc2)c2cccc(C)c2n1 ?
HT1080 IDH1KD tx: inconclusive; ATXN viability: inconclusive; HT1080NT lethal: inconclusive; TGFb inhibitor: inconclusive; HepG2 viability: 18µM*

How did CC(C)(C)Cc1c(-c2ccc(Br)cc2)nc2ccc(Br)cn12 do in these assays?
HT1080 IDH1KD tx: -24%; ATXN viability: inconclusive; ATXN2 expr inh: -28%; HT1080NT lethal: inconclusive; TGFb inhibitor: 16µM*; HepG2 viability: -33%

What do the screens show for `O=C1NC(Cc2ccc(O)cc2)c2nc3cc(Cl)ccc3c(=O)n2-c2cc3ccccc3cc21` (stereo unspecified)?
HT1080 IDH1KD tx: 16µM*; ATXN viability: inconclusive; ATXN2 expr inh: inconclusive; HT1080NT lethal: 23µM*; TGFb inhibitor: inconclusive; HepG2 viability: -9%

How did O=C1/C(=C/c2cccnc2)CCc2c1[nH]c1ccccc21 do in these assays?
HT1080 IDH1KD tx: 13µM*; ATXN viability: inactive; ATXN2 expr inh: 9%; HT1080NT lethal: 15µM*; TGFb inhibitor: -1%; HepG2 viability: 0%

Results for Cc1ccc(NC(=O)c2c(NC(=O)c3ccccc3)sc3c2CCC3)cc1 ?
ATXN viability: inactive; ATXN2 expr inh: 9%; TGFb inhibitor: -1%; HepG2 viability: 6%

Results for Cc1ccc2[nH]c3c(c2c1)CN(C(=O)CN1CCN(c2cccc(C)c2C)CC1)CC3 ?
HT1080 IDH1KD tx: 18µM*; ATXN viability: inactive; ATXN2 expr inh: inconclusive; HT1080NT lethal: inconclusive; TGFb inhibitor: inconclusive; HepG2 viability: -37%

Results for Cc1cccc(NC(=O)c2c(NC(=O)C(F)(F)F)sc3c2CCCCC3)c1 ?
TGFb inhibitor: 1.6µM*; HepG2 viability: -111%

What do the screens show for `Oc1ccccc1-c1nc(NCc2ccco2)c2ccccc2n1`?
HT1080 IDH1KD tx: -26%; ATXN viability: inactive; ATXN2 expr inh: -28%; HT1080NT lethal: -25%; TGFb inhibitor: 27%; HepG2 viability: -31%

Results for COc1ccccc1-c1ccnc(-n2ncc(C(=O)NCc3cccnc3)c2C)n1 ?
ATXN viability: inactive

What do the screens show for `Cc1ccc(C(=O)NCC(c2ccco2)S(=O)(=O)c2ccccc2)cc1C` (stereo unspecified)?
ATXN viability: inconclusive; ATXN2 expr inh: 4%; TGFb inhibitor: 7%; HepG2 viability: 5%

How did Cc1c(Cl)cccc1-c1ccc(/C=C(\C#N)c2nc3ccccc3[nH]2)o1 do in these assays?
ATXN2 expr inh: 8%; TGFb inhibitor: 6.3µM*; HepG2 viability: 7.9µM*

How did Cc1cc2oc(C(=O)Nc3sc4c(c3C(=O)NCC3CCCO3)CCCC4)cc(=O)c2cc1C (stereo unspecified) do in these assays?
ATXN viability: inactive; ATXN2 expr inh: 4%; TGFb inhibitor: 6%; HepG2 viability: -11%

Results for CCCCN(C(C)=O)c1ccc2c(c1)C1CC2CCN1C(=O)OCc1ccccc1 (stereo unspecified) ?
HT1080 IDH1KD tx: -24%; ATXN viability: inconclusive; ATXN2 expr inh: inconclusive; HT1080NT lethal: -14%; TGFb inhibitor: 13µM*; HepG2 viability: -27%
